# Compounds with a hit are over-represented: about 19% of the library has one in this group of screens.
# DT40 TDP1 no CPT – qHTS for Inhibitors of human tyrosyl-DNA phosphodiesterase 1 (TDP1): qHTS in cells in absence of CPT. DT40 Tdp1-/- hTDP1 cells, no CPT, ATP luminescence, 48 h. Potency, µM (highest dose often 46.2 µM), for inactives: at the top dose activity change, negative = growth inhibition, hits mostly inhibitors. hit rate 15% among 420,000. AID 686978, 2013; also: potency is read from the fitted curve at half-maximal effect; nearly all actives have a fitted effect of over 55% in size
#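 Chicken DT40 Tdp1-/- cells stably complemented with human TDP1 were seeded at 400 cells/well with DMSO in place of 20 nM camptothecin. After compound pinning, cells grew at least 48 hr at 37 °C; viability read by CellTiter-Glo luminescence.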
# DT40 TDP1 CPT – qHTS for Inhibitors of human tyrosyl-DNA phosphodiesterase 1 (TDP1): qHTS in cells in presence of CPT | chicken DT40 Tdp1-/-;hTDP1 cells + 20 nM CPT, ATP luminescence, 48 h | Potency, µM (series often up to 46.2 µM), inactives show at the highest dose activity change, negative = growth inhibition, usual class: inhibitors | hit rate 12% among 420,000; also: potency is read from the fitted curve at half-maximal effect; nearly all actives have a fitted effect of over 55% in size
#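 Chicken DT40 Tdp1-/- cells complemented with human TDP1, 400 cells/well, exposed to compounds plus 20 nM camptothecin for at least 48 h at 37 C; viability read as ATP content by CellTiter-Glo luminescence.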
# HT1080NT lethal – qHTS for induction of synthetic lethality in tumor cells producing 2HG: qHTS for the HT-1080-NT fibrosarcoma cell line | HT-1080-NT fibrosarcoma viability, CellTiter-Glo ATP luminescence, 48 h | Potency, µM (top dose mostly 46.1 µM), for the others: at the top dose activity, negative = less viability, most hits filed as cytotoxic | hit rate 1.6% among 360,000 | AID 686970, 2013;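 also: NT is the 2HG producing partner of a matched IDH1 knockdown line; potency is read from the fitted curve at half-maximal effect; 0% = DMSO-treated cells and -100% = media-only wells without cells; nearly all actives have a fitted effect of over 55% in size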
#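 Viability of the 2HG-overproducing fibrosarcoma line after 48 hours of compound exposure at 37 degrees C was determined by luminescence with CellTiter-Glo, and concentration-effect curves were then fitted and categorized.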
# IL-1B inflam inh – qHTS for Inhibitors of Inflammasome Signaling: IL-1-beta AlphaLISA Primary Screen; AID 743279, 2014; hit rate 4.7% among 360,000; THP-1 LPS/ATP IL-1B secretion, AlphaLISA, 16 h; active compounds read low; activity change, % at 57.5 µM; in the data active = activity change below about -50%; inconclusive = mostly about -30% to -49%
#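 THP-1 cells pretreated 1 hr with compounds (up to 57.5 uM final), then stimulated with LPS (250 ng/mL final) plus ATP (1.25 mM final); secreted IL-1B measured by AlphaLISA after 16 hr, decreased signal indicating inhibition.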
# HT1080 IDH1KD tx – qHTS for induction of synthetic lethality in tumor cells producing 2HG: qHTS for the HT-1080-IDH1KD cell line | HT-1080 IDH1 knockdown viability, ATP luminescence, 48 h | Potency, µM (top dose mostly 46.1 µM), for inactives: at the top dose activity, negative = toxicity, hits mostly cytotoxic | hit rate 2% among 360,000 | AID 686971, 2013;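 also: potency is read from the fitted curve at half-maximal effect; 0% = DMSO wells and -100% = cell-free medium wells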
#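 Assay cells: HT-1080 with IDH1 knockdown, 750 per well, RPMI/5% FBS. Exposure: 48 h at 37 °C following 2 h pre-incubation. Read: CellTiter-Glo luminescence; fitted concentration-response, curve class assigned.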
# Numbers without * were called inactive; ? = inconclusive; . = no result shown; ! = repeats disagree; [ ] = dose if it differs, or a comment. Unless noted, calls follow the shape of the dose curve; as a rule, active = well fitted curve in the direction sought with a large enough effect; inconclusive = small, poorly fitted or top-dose-only effect, or another doubt; inactive = no such curve, though single readings can be large; an effect the other way counts as inactive or inconclusive. Unless noted, % is scaled to controls: 0 for no effect and ±100 for the full control effect.
SMILES,DT40 TDP1 no CPT,DT40 TDP1 CPT,HT1080NT lethal,IL-1B inflam inh,HT1080 IDH1KD tx
O=C1NC[C@H](CCCCN2C[C@H](Cc3ccc(O)cc3)N(CCc3ccccc3)C(=O)C2=O)N(CC2CCCCC2)C1=O,-4.2%,29.6%,17.8%,-2.2,14.6µM*
CCc1nc2c(OCCOc3ccc(F)cc3)cccn2c1N(C=O)Cc1ccccc1,?,20.6µM*,?,-59.0*,5.9%
Cc1c(C(=O)N(Cc2ccc(N(C)C)cc2)C2CCS(=O)(=O)C2)oc2ccccc12 (stereo not given),?,29.1µM*,14.7%,-5.9,-20.3%
O=C(c1cc2ccccc2o1)N(Cc1nnc(-c2ccccc2Cl)o1)C1CC1,?,-19.7%,0.0%,-1.2,1.1%
CN(C(=O)c1cc2ccccc2o1)c1c(N)n(Cc2ccccc2)c(=O)[nH]c1=O,-1.2%,?,-1.7%,17.9,-1.5%
Cc1ccc(S(=O)(=O)N2[C@H](CC(=O)c3cccs3)OC[C@@H]2C)cc1,23.1µM*,?,9.4%,22.6,15.2%
O=C(c1ccc(COc2ccccc2Cl)o1)N1CCN(Cc2ccc3c(c2)OCO3)CC1,20.6µM*,16.4µM*!,?,-12.7,?
O=C(COC(=O)CNC(=O)C1CCCCC1)NCc1ccc(Cl)cc1,-3.1%,-3.8%,-3.3%,-5.3,4.7%
N#C/C(=C\c1ccc(Cl)cc1)c1nc(-c2cc3ccccc3oc2=O)cs1,-2.6%,8.1%,.,.,.
O=C(CSc1ncnc2scc(-c3ccc(F)cc3)c12)c1ccc2c(c1)OCCO2,18.4µM*,20.6µM*,0.3%,-27.3,-0.8%
Cc1ccc(C(=O)N/N=C/c2cc(Br)ccc2O)cn1,5.17µM*,4.11µM*,?,184.8,?
CC(C)OC(=O)CSc1nnc(COc2ccc([N+](=O)[O-])cc2)n1C,4.5%,0.1%,-0.5%,-97.7*,-0.7%
Cc1ccc(S(=O)(=O)c2cn(CC(=O)Nc3ccccc3)c3cc4c(cc3c2=O)OCO4)cc1,-9.2%,-1.2%,.,.,.
C=CCc1cccc(CNc2cnc3ccccc3c2)c1O,10.3µM*,6.51µM*,-12.7%,9.8,-27.5%
C[C@H]1NC(=O)[C@]2(C)[C@@H](c3ccccc3)[C@H]3COc4ccccc4[C@H]3N2C1=O,-3.6%,-3.2%,-7.0%,12.2,-5.2%
O=C(Nc1ccccc1)Oc1cccc(Br)c1,-23.2%,0.6%,-12.0%,4.7,0.7%
CCc1ccccc1NC(=O)/C(=C/c1ccco1)c1ccccc1,18.4µM*,?,-2.0%,-15.0,3.7%
COc1cc(C(=O)OCC(=O)NC2CCCCC2)cc(OC)c1OC,-29.5%,-19.1%,-2.4%,24.1,-8.7%
Cc1cc(C)cc(-n2c(C)cc(C(=S)N3CCOCC3)c2C)c1,11.6µM*,?,7.0%,-54.1*,8.2%
COc1ccc(OC)c(NC(=O)N2CCC(N3CCN(Cc4ccc(F)cc4)C(=O)C3=O)CC2)c1,4.9%,6.2%,.,.,.
COc1ccc(-c2ccc(SCC(=O)NC3CCCCC3)nn2)cc1OC,?,-26.7%,-14.3%,-13.5,0.9%
O=C(NC(Cc1ccccc1)C(=O)N1CCN(c2ccc(F)cc2)CC1)c1ccccc1 (stereo not given),25.9µM*,?,3.5%,6.8,-0.5%
Cc1ccc(C)c(Oc2cc(NN3CCCCC3)c([N+](=O)[O-])cc2[N+](=O)[O-])c1,-21.8%,?,13.9%,6.7,11.9%
COc1cccc(NC(=O)c2sc3nc4n(c(=O)c3c2C)CCC4)c1,14.6µM*!,?,2.0%,-28.1,-1.4%
O=C1NCCN1CCNc1nc(NCc2ccccc2)nc2ccsc12,?,?,27.0%,5.6,12.4%
SMILES,DT40 TDP1 no CPT,DT40 TDP1 CPT,HT1080NT lethal,IL-1B inflam inh,HT1080 IDH1KD tx
CC(CSc1nc2ccccc2s1)Cn1c(N2CCCC2)nc2c1c(=O)[nH]c(=O)n2C (stereo not given),16.4µM*,?,-21.7%,-18.8,?
CCNC(=S)NNC(=O)c1cc(-c2ccc(OCC)cc2)nc2ccccc12,4.47µM*,5.01µM*,3.55µM*,-14.2,5.01µM*
Cc1coc2cc3oc(=O)c(CCC(=O)NCc4ccccc4Cl)c(C)c3cc12,-1.5%,-18.6%,.,.,.
Cc1cc(C)c(C#N)c(N2CCN(c3ccccc3F)CC2)n1,-7.5%,6.9%,0.6%,41.9,1.1%
CCCCN(C(=O)c1ccc(C)cc1)c1c(N)n(CCC)c(=O)[nH]c1=O,5.2%,0.8%,8.1%,5.3,9.6%
COc1cc(C(C(=O)NC2CCCCC2)N(Cc2cccs2)C(=O)Cc2c[nH]c3ccccc23)cc(OC)c1OC (stereo not given),20.6µM*,23.1µM*,-18.7%,-23.2,-13.5%
N#C/C(=C\c1ccc(Cl)cc1)C(=O)Nc1cccnc1,-9.2%,-0.9%,14.3%,19.7,-6.5%
CSCCNC(=O)C1(C)CCN1C(=O)c1cc(C)n(C)n1 (stereo not given),-2.2%,-4.8%,23.9%,28.4,13.5%
CC(C)(C)c1ccc(C(=O)N2CCC(=O)N(C(COCc3ccccc3)Cc3ccccc3)CC2)cc1 (stereo not given),20.6µM*,14.6µM*,?,-29.3,-12.8%
O=C(NCC1CC1)c1cccc2c1C(=O)c1ccc(-c3ccc(OC(F)(F)F)cc3)cc1S2(=O)=O,23.1µM*,13µM*,0.0%,15.0,7.5%
CCOC(=O)CSC(C)C(=O)Nc1nnc(C(C)C)s1 (stereo not given),0.8%,-1.4%,-5.6%,32.8,5.8%
O=C(Nc1cc(C(F)(F)F)ccc1N1CCOCC1)C1CCCO1 (stereo not given),-17.4%,-23.0%,7.2%,-8.1,-15.0%
COc1ccc(CCC(=O)OCC(=O)NC2CCCC2)cc1OC,-0.7%,5.4%,14.1%,-5.9,11.9%
Cc1nc2ncnn2c(N2CCN(C(=O)Cc3cccs3)CC2)c1C,-19.4%,-24.8%,8.3%,24.3,8.2%
CC(=O)/C(=N\Nc1cccc(Cl)c1)Sc1cccc2cccnc12,-14.6%,18.2%,6.2%,29.6,6.5%
COc1ccc(NC(=O)C(=O)NCC2CCCN2S(=O)(=O)c2cc(C)ccc2C)cc1 (stereo not given),2.59µM*,4.11µM*,?,-3.2,18.4µM*
S=C1SCN(Cc2cccnc2)CN1Cc1cccnc1,0.82µM*,0.82µM*,7.31µM*,.,6.51µM*
O=C(Nc1cccc(Cl)c1Cl)C1CCCO1 (stereo not given),-12.9%,-9.0%,18.4%,-17.9,22.1%
